Test results published in PubChem BioAssay.
Values without a mark were called inactive. The list shows a part of the results. Active and inactive are the calls of the source.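 How the source made its calls, unless noted: active means mean inhibition above 46.68%, the untreated control wells mean plus 3 SD; inactive means the rest.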

Experiments:
[1] = target: Nuclear receptor coactivator 3 (Homo sapiens) (UniProt Q9Y6Q9); experiment: NCOA3 GAL4-fusion reporter inhibition – cell-based, luminescence, quadruplicate, confirmation (AID 588792;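 active means mean inhibition over 43.08%, the solvent-only control mean plus 3 SD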;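 further: 0% = DMSO treated cells and 100% = gossypol at 36 µM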); settings: HEK293 GAL4-SRC3 luciferase reporter, at 3.6 µM, active compounds read high
[2] = system: transactivating tegument protein VP16 (Human herpesvirus 1), Gal4-VP16 luciferase reporter; experiment: repression of VP16-driven luciferase reporter – cell-based, luminescence, high throughput, counter-screen for SRC3 inhibitor project (AID 588794; in the data active means inhibition above about 30%); settings: mammalian cells, at 3.6 µM, active compounds read high
[3] = target: Nuclear receptor coactivator 1 (Homo sapiens) (UniProt Q15788); experiment: NCOA1 GAL4-fusion reporter inhibition – cell-based, luminescence, quadruplicate, confirmation (AID 588820); settings: HEK293 GAL4-SRC1 luciferase reporter, at 3.6 µM, active compounds read high;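 further: 0% = DMSO wells and 100% = gossypol 36 µM treated wells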
[4] = repression of VP16-driven luciferase reporter – cell-based, luminescence, high throughput, counter-screen for SRC1 inhibitor project (AID 588824; in the data active means inhibition above about 25%); settings: cell-based VP16 transactivation luciferase luminescence; at 3.6 µM; active compounds read high
[5] = target: Photoreceptor-specific nuclear receptor (Homo sapiens) (UniProt Q9Y5X4); experiment: retest of NR2E3-NCOR disrupting agonists – cell-based, luminescence, CHO-S two-hybrid, confirmation (AID 624378;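 active means average inhibition above a cutoff equal to the mean inhibition of all tested compounds plus one SD, cut at about 70% in these data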;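 further: 0% = DMSO in NR2E3 cells and 100% = DMSO in cells lacking NR2E3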); settings: CHO-S mammalian two-hybrid NR2E3-NCOR, luciferase luminescence; at 3.98 µM; active compounds read high
[6] = nonselective effects on VP16 transactivation – cell-based, luminescence, CHO-S, high throughput, counter-screen for NR2E3 agonist project, confirmation (AID 624379;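 active means mean inhibition above a cutoff equal to the average over all tested compounds plus one standard deviation, cut at about 70% in these data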;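 further: 0% = DMSO with VP16-transfected cells and 100% = DMSO with cells lacking VP16; higher means less reporter light so more repression of VP16 activity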); settings: CHO-S GAL4-VP16 luciferase reporter, at 3.98 µM, active compounds read high
[7] = StAR promoter reporter inhibitors, counter-screen for LRH-1 inverse agonist project, cell-based, luminescence, high throughput (AID 651611; in the data active means inhibition above about 28%); settings: StAR promoter luciferase reporter counterscreen, at 3.6 µM, active compounds read high
[8] = target: Nuclear receptor subfamily 5 group A member 2 (Homo sapiens) (UniProt O00482); experiment: NR5A2 activity suppression in reporter cells – cell-based, luminescence, confirmation (AID 651613; in the data active means inhibition above about 42%;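 further: HEK293T cells co-transfected with LRH-1 and StAR promoter luciferase reporter; 0% = vehicle wells and 100% = parental cells lacking receptor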); settings: cell-based LRH-1 luciferase reporter, inverse agonism; at 3.6 µM; active compounds read high
[9] = target: Steroidogenic factor 1 (Homo sapiens) (UniProt Q13285); experiment: inverse agonism at SF1 nuclear receptor – cell-based, luminescence, high throughput, counter-screen for LRH-1 inverse agonist project (AID 651614; in the data active means inhibition above about 44%;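 further: cells cotransfected with StAR promoter reporter and SF1 expression vector; 0% = vehicle on cells with receptor and 100% = vehicle on cells lacking receptor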); settings: cell-based SF1 luciferase reporter, at 3.6 µM, active compounds read high
[10] = compounds suppressing VP16-driven luciferase signal – cell-based, luminescence, high throughput, counter-screen for LRH-1 inverse agonist project (AID 651615; in the data active means inhibition above about 33%); settings: Gal4-VP16 luciferase reporter cells, at 3.6 µM, active compounds read high
[11] = system: transactivating tegument protein VP16 (Human herpesvirus 1); experiment: compounds suppressing VP16-driven luciferase signal – cell-based, luminescence, single concentration, counter-screen for SRC2 inhibitor project (AID 652007; in the data active means inhibition above about 36%); settings: cell-based VP16 transactivation luciferase reporter, at 8.9 µM, active compounds read high
[12] = target: Nuclear receptor coactivator 2 (Homo sapiens) (UniProt Q15596); experiment: inhibition of GAL4-SRC2 driven luciferase expression – cell-based, luminescence, HEK293, triplicate, confirmation (AID 652008;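 active means mean inhibition above 46.5%, the solvent-only control mean plus 3 SD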;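 further: 0% = DMSO-treated cells and 100% = Gossypol at 36 µM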); settings: HEK293 GAL4-SRC2 luciferase reporter, at 8.9 µM, active compounds read high
[13] = VP16-driven transactivation reporter suppression – cell-based, luminescence, HEK293, counter-screen for COUP-TFII antagonist project (AID 687007; in the data active means inhibition above about 13%); settings: HEK293 Gal4-VP16 luciferase reporter, at 8.5 µM, active compounds read high
[14] = target: COUP transcription factor 2 (Homo sapiens) (UniProt P24468); experiment: retest of COUP-TFII reporter suppressors – cell-based, luciferase reporter, HEK293, triplicate, confirmation (AID 687008;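 active means mean inhibition over three repeats above a set limit taken from the earlier primary screen, cut at about 38% in these data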;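 further: 100% = cells given the luciferase reporter alone without the COUP-TF2 vector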); settings: HEK293 NGFI-A luciferase reporter, luminescence; at 8.5 µM; active compounds read high
Sequence of COUP transcription factor 2 (Homo sapiens) (P24468 whole entry, looked up): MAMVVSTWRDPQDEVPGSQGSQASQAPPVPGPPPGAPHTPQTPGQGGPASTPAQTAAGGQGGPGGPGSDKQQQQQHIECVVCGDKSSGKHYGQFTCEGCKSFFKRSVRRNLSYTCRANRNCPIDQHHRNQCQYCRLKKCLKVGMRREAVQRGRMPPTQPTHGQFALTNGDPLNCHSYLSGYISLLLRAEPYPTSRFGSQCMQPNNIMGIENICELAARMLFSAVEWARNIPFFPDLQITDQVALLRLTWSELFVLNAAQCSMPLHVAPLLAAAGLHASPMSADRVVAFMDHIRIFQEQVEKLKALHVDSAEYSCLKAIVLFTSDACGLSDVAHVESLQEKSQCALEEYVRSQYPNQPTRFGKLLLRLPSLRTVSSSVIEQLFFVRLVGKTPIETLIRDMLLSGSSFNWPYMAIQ

Sequence of Steroidogenic factor 1 (Homo sapiens) (Q13285 whole entry, looked up, the tested form may be a part): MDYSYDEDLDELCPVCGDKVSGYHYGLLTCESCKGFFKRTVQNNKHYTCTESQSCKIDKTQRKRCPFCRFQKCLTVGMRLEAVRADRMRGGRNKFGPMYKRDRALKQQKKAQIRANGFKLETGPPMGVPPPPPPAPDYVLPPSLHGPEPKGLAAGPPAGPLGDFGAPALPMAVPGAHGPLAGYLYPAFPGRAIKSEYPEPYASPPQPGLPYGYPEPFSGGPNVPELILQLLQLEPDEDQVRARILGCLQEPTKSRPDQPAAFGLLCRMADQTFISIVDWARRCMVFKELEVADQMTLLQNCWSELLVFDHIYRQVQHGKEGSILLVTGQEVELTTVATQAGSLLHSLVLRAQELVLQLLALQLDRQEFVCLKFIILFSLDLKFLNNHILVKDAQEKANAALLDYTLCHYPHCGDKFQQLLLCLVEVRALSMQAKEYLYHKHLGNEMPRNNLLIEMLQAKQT
Sequence of Nuclear receptor coactivator 1 (Homo sapiens) (Q15788 whole entry, looked up, the tested form may be a part): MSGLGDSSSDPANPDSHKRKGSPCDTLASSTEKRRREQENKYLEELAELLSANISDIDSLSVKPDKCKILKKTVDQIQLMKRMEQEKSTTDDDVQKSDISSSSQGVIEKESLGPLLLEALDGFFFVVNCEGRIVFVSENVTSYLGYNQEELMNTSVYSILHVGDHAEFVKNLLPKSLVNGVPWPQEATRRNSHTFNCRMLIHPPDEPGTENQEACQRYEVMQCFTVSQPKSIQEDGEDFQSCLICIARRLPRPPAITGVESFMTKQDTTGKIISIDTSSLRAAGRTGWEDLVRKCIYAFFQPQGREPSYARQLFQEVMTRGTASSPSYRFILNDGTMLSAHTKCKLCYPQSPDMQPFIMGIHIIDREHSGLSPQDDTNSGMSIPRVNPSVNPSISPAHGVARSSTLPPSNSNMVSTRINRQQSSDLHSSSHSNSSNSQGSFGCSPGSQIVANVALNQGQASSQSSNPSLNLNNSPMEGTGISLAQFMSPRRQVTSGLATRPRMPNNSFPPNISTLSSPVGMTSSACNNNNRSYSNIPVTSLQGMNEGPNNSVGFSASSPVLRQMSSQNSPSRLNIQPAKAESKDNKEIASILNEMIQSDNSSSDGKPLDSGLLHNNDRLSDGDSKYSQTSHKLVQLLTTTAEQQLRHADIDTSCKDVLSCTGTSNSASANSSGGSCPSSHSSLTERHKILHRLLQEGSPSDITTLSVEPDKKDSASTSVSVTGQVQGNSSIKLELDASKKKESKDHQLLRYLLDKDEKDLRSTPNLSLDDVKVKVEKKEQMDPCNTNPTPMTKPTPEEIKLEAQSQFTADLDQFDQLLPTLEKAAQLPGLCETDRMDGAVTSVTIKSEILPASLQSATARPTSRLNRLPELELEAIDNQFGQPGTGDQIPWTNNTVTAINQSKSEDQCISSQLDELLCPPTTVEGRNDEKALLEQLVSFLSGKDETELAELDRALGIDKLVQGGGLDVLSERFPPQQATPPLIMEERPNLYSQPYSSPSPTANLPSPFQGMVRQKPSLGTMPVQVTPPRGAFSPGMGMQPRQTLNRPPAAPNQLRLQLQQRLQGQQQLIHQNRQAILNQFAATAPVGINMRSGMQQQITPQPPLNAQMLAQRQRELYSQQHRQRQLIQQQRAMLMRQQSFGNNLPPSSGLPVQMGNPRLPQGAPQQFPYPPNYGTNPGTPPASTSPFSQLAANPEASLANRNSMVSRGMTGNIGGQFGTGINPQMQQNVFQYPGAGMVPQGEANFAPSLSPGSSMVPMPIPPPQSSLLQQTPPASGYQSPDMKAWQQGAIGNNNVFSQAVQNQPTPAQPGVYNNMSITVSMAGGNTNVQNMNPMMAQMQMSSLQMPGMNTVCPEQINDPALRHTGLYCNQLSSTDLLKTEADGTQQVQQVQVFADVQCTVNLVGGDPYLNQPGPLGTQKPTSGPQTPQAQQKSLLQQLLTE
Sequence of Photoreceptor-specific nuclear receptor (Homo sapiens) (Q9Y5X4 whole entry, looked up): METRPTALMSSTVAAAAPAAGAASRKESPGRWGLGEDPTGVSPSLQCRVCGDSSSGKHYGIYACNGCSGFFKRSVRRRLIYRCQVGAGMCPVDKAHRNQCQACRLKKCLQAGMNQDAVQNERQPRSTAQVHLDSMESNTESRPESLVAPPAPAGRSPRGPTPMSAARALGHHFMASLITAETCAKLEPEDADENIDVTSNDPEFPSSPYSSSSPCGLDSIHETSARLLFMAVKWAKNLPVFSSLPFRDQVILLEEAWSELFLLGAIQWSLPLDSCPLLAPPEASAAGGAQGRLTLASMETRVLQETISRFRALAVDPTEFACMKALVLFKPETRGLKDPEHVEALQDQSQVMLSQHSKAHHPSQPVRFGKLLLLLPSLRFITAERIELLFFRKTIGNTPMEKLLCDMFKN
Sequence of Nuclear receptor subfamily 5 group A member 2 (Homo sapiens) (O00482 whole entry, looked up): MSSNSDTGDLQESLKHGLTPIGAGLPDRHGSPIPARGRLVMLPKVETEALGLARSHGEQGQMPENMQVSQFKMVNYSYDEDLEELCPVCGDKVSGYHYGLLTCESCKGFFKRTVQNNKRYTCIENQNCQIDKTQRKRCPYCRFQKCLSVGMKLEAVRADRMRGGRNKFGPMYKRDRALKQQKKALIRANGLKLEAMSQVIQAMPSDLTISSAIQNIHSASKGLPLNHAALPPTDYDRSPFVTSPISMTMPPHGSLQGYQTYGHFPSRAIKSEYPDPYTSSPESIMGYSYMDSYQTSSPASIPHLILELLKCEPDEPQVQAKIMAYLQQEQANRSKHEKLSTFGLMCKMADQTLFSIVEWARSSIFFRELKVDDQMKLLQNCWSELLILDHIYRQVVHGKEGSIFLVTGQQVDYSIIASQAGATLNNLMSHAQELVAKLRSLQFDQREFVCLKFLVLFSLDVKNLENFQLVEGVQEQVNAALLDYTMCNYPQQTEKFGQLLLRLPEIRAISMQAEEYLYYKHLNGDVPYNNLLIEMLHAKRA
Sequence of Nuclear receptor coactivator 2 (Homo sapiens) (Q15596 whole entry, looked up, the tested form may be a part): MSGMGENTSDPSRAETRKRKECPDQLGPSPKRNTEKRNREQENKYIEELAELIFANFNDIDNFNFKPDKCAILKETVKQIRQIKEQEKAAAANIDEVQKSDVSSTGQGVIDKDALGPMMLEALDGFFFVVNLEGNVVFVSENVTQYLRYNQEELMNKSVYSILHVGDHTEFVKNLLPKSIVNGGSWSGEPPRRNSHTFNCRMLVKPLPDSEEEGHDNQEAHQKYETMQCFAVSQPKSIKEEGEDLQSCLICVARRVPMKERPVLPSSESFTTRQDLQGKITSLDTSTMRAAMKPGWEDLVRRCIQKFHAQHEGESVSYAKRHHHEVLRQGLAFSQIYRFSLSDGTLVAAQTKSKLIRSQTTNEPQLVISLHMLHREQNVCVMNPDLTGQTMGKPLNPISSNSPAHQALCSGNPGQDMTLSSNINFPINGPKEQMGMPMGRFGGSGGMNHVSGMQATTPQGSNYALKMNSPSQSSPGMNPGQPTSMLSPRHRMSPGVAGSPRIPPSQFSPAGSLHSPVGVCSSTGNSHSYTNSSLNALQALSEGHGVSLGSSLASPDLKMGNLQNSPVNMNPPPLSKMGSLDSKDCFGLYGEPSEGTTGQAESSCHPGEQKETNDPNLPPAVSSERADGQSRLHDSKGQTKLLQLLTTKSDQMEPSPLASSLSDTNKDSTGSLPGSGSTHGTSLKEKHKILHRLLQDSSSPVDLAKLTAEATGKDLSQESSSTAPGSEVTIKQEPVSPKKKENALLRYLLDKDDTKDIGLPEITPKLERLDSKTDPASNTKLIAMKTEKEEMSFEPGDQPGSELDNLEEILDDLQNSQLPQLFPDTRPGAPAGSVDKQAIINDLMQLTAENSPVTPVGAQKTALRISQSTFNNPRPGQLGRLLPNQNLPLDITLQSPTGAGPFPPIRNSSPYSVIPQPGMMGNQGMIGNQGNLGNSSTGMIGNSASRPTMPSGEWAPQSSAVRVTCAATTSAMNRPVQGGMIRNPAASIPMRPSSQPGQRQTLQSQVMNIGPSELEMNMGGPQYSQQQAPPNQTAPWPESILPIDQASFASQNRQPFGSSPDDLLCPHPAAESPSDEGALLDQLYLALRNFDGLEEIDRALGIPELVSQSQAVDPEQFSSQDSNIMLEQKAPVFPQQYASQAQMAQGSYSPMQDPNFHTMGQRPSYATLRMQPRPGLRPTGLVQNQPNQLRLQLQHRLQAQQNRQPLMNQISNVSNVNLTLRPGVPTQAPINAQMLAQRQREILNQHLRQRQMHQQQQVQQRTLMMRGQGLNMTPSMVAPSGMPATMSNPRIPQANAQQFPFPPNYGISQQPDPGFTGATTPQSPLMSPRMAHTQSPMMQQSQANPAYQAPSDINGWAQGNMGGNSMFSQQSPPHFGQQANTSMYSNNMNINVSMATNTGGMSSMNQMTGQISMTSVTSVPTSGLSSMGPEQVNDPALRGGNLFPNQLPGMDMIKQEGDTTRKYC

## O=C(NCc1ccc(Cl)cc1)c1csc(-c2cccnc2)n1
[1]
  inhibition: 13.6%
[2]
  inhibition: 16.3%
[3]
  inhibition: 10.2%
[4]
  inhibition: 7.38%

## CN=C1S/C(=C\c2cc(C)n(-c3ccccc3F)c2C)C(=O)N1C
[1]
  inhibition: -15.3%
[2]
  inhibition: -38.2%
[3]
  inhibition: -105%
[4]
  inhibition: -68%

## CCOC(=O)N=Nc1c2ccccc2c2nc3no[nH]c3nc12
[1]
  inhibition: 95.7% (active)
[2]
  inhibition: 93.1% (active)
[3]
  inhibition: 88.3% (active)
[4]
  inhibition: 92.4% (active)

## c1ccc2c(-c3cncc4ccccc34)cncc2c1
[1]
  inhibition: 31.4%
[2]
  inhibition: 32.7% (active)
[3]
  inhibition: 36.4%
[4]
  inhibition: 28% (active)

## Cn1c(CC(=O)Nc2ccc(Cl)c(Cl)c2)nnc1SCC(=O)N1CCN(c2ccccc2)CC1
[1]
  inhibition: 14.9%
[2]
  inhibition: 12.5%
[3]
  inhibition: 9.04%
[4]
  inhibition: 9.79%

## COc1cc(Cl)cc(/C=N\NC(=O)c2ccc3c(c2)OCO3)c1O
[1]
  inhibition: 24.7%
[2]
  inhibition: 33.3% (active)
[3]
  inhibition: 30.5%
[4]
  inhibition: 33.6% (active)

## O=C(/C=C/c1ccc(Cl)cc1)NC(=S)Nc1ccc(NC(=O)c2ccco2)cc1
[1]
  inhibition: 29.7%
[2]
  inhibition: 63.8% (active)
[3]
  inhibition: 45.1%
[4]
  inhibition: 65% (active)

## Cc1nc2c(-c3ccc(Cl)cc3)c(C)[nH]n2c(=O)c1Cc1ccccc1
[1]
  inhibition: 24.1%
[2]
  inhibition: 29.3%
[3]
  inhibition: 24.5%
[4]
  inhibition: 22.1%

## C(=Cc1cnc2ccccc2n1)c1ccc2c(c1)OCO2
[1]
  inhibition: 58.3% (active)
[2]
  inhibition: 25.1%
[3]
  inhibition: -41.3%
[4]
  inhibition: 21.3%

## CCN(CC)c1ncnc2ccc(Br)cc12
[1]
  inhibition: 48.3% (active)
[2]
  inhibition: 31.9% (active)
[3]
  inhibition: 45.9%
[4]
  inhibition: 36% (active)

## CC(C)(C)C(=O)NC(=S)NNC(=O)c1sc2ccccc2c1Cl
[1]
  inhibition: 10.1%
[2]
  inhibition: 3.67%
[3]
  inhibition: -1.3%
[4]
  inhibition: -6.4%

## O=c1[nH]c(=O)n(C2C[C@H](O)[C@@H](CO)O2)cc1C(F)(F)F (stereo not given in full)
[1]
  inhibition: 45.7% (active)
[2]
  inhibition: 40% (active)
[3]
  inhibition: 54.4% (active)
[4]
  inhibition: 44.3% (active)

## Cc1ccsc1C(=O)OCC(=O)c1cc(C)n(CC2CCCO2)c1C (stereo not given)
[1]
  inhibition: 73.4% (active)
[2]
  inhibition: 65.6% (active)
[3]
  inhibition: 49.5% (active)
[4]
  inhibition: 44.4% (active)
[5]
  inhibition: 70.8% (active)
[6]
  inhibition: 50.3%
[7]
  inhibition: 66.9% (active)
[8]
  inhibition: 15.3%
[9]
  inhibition: 61.6% (active)
[10]
  inhibition: 39.8% (active)
[11]
  inhibition: 59.5% (active)
[12]
  inhibition: 85% (active)
[13]
  inhibition: 78.4% (active)
[14]
  inhibition: 97.7% (active)

## O=C1C(=O)c2cccnc2-c2ncccc21
[1]
  inhibition: 99.2% (active)
[2]
  inhibition: 97.1% (active)
[3]
  inhibition: 97.1% (active)
[4]
  inhibition: 96.7% (active)
[7]
  inhibition: 99.4% (active)
[8]
  inhibition: 110% (active)
[9]
  inhibition: 99.5% (active)
[10]
  inhibition: 99.6% (active)

## CC(=O)N1CCCc2cc(S(=O)(=O)N3CCCC(C(=O)N4CCN(c5cccc(Cl)c5)CC4)C3)ccc21 (stereo not given)
[1]
  inhibition: 26.4%
[2]
  inhibition: 31.5% (active)
[3]
  inhibition: 7.87%
[4]
  inhibition: 35.6% (active)
[5]
  inhibition: 93% (active)
[6]
  inhibition: 70.2%
[11]
  inhibition: 14.8%
[12]
  inhibition: 26.6%
[13]
  inhibition: 4.48%
[14]
  inhibition: 60.1% (active)

## Cc1ccc(/C=C/c2ccc(N(C)C)cc2)[n+](C)c1
[1]
  inhibition: 36.3%
[2]
  inhibition: 56% (active)
[3]
  inhibition: 11.4%
[4]
  inhibition: 50.1% (active)
[7]
  inhibition: 41.5% (active)
[8]
  inhibition: 78.5% (active)
[9]
  inhibition: 73% (active)
[10]
  inhibition: 67.4% (active)

## COc1ccc(Nc2ncnc3ccc(Br)cc23)c(OC)c1
[1]
  inhibition: 67.1% (active)
[2]
  inhibition: 9.75%
[3]
  inhibition: 68.4% (active)
[4]
  inhibition: 8.18%
[5]
  inhibition: 85.3% (active)
[6]
  inhibition: 75.5% (active)
[7]
  inhibition: 86% (active)
[8]
  inhibition: 47.3% (active)
[9]
  inhibition: 79.2% (active)
[10]
  inhibition: 30.8% (active)
[11]
  inhibition: 32.4%
[12]
  inhibition: 93.8% (active)
[13]
  inhibition: 7.13%
[14]
  inhibition: 11.9%

## Clc1ccc(OCCN2CCN(c3ncnc4sccc34)CC2)cc1
[1]
  inhibition: 14.2%
[2]
  inhibition: 40.4% (active)
[3]
  inhibition: -17.4%
[4]
  inhibition: 42.2% (active)
[7]
  inhibition: 34.8% (active)
[8]
  inhibition: 58.5% (active)
[9]
  inhibition: 50.2% (active)
[10]
  inhibition: 46.7% (active)

## O=C(Nc1ccc2c(c1)OCCO2)C1CCCC1
[1]
  inhibition: 15.8%
[2]
  inhibition: -21.9%
[3]
  inhibition: -2.87%
[4]
  inhibition: -33.3%
[5]
  inhibition: 53.2%
[6]
  inhibition: 13.8%
[11]
  inhibition: -46%
[12]
  inhibition: 51.9% (active)

## Cc1ccc(C)c(S(=O)(=O)N2CCN(c3ncnc4sccc34)CC2)c1
[1]
  inhibition: 63.1% (active)
[2]
  inhibition: 59.6% (active)
[3]
  inhibition: 57.9% (active)
[4]
  inhibition: 56.5% (active)
[5]
  inhibition: 93.9% (active)
[6]
  inhibition: 82.7% (active)
[11]
  inhibition: 32.8%
[12]
  inhibition: 53.3% (active)
[13]
  inhibition: 20.1% (active)
[14]
  inhibition: 49.9% (active)

## CCOC(=O)C(C(C)=O)c1c(Br)c(O)c(O)c2c(C(=O)c3ccc(C)cc3)coc12 (stereo not given)
[1]
  inhibition: 57.6% (active)
[2]
  inhibition: 12.5%
[3]
  inhibition: 12.7%
[4]
  inhibition: 31.2% (active)
[7]
  inhibition: 60.4% (active)
[8]
  inhibition: 94.8% (active)
[9]
  inhibition: 83.7% (active)
[10]
  inhibition: 81.6% (active)

## Cn1c(=N)n(CC(=O)c2ccc(Cl)c(Cl)c2)c2ccccc21
[1]
  inhibition: -33.3%
[2]
  inhibition: -30.2%
[3]
  inhibition: -189%
[4]
  inhibition: -61.4%
